{"source": "PubChem BioAssay (Tox21)", "note": "Several values for one entry are separate records, joined by “and”; a condition that tells them apart may be missing. Equal values may be shown once. Records with an inconclusive call do not appear. Where a call stands in place of a potency, no number is given. Activity calls are given as the source filed them. Calls follow the shape of the dose curve; as a rule, active = well fitted cell-killing curve with a large enough effect in the repeat runs; inconclusive = weak or mixed curves, or effect the other way; inactive = flat fitted curve, though single readings scatter. Potency is read from the fitted curve at half-maximal effect."}
{"test": "qHTS assay to identify small molecule antagonists of the retinoid acid receptor (RAR) signaling pathway - cell viability counter screen (AID 1159551); also: nearly all actives have a fitted effect of over 35% in size", "conditions": "C3RL4 cells viability, ATP luminescence (CellTiter-Glo), 6 h; series mostly up to 92.4 µM", "description": "U.S. Tox21 Program National Center for Advancing Translational Sciences [NCATS] NIH Chemical Genomics Center [NCGC] U.S. Environmental Protection Agency [EPA] National Institutes of Environmental Health Sciences [NIEHS] National Toxicology Program [NTP] U.S. Food and Drug Administration [FDA] Tox21 Assay Overview: All-trans Retinoic acid (atRA) is the potent natural metabolite of retinol and plays an important role in normal embryonic development and maintenance of cellular phenotype in adult animals. atRA is the activating ligand for the retinoic acid receptors (RARs) which form heterodimers with retinoid X receptors (RXRs) on the retinoic acid response element (RARE). Through activation of the RAR/RXRs nuclear receptors, atRA regulates the transcription of a large number of protein-coding genes and regulatory RNAs. Intracellular levels of atRA are controlled by the retinol signaling pathway (RSP) that regulates the biosynthesis and catabolism of atRA to maintain physiological levels. Chemicals that interfere with the RSP can cause abnormal intracellular levels of atRA and therefore are potential developmental toxicants. To assess compounds for the potential adverse effect on embryonic development through interfering with retinol signaling, a cell-based RARE luciferase reporter gene assay was used. C3RL4 cell line (OARSA/CFSAN/FDA, Laurel, MD) was used to screen Tox21 10K compound library for identifying inhibitors of the RSP. Also cytotoxicity was assessed by determining the viability of cells based on the quantitation of ATP.\nTox21 Assay Protocol Summary: C3RL4 cells were seeded at 1,000/well in 4 uL of assay medium into white solid 1,536-well tissue culture plates (Greiner Bio-One North America Inc. Monroe, NC) using a Multidrop Combi (Thermo Scientific, Waltham, MA) dispenser. After incubation at 37 C and 5% CO2 for an overnight, 23 nL of compounds dissolved in DMSO, positive control or DMSO only were transferred by a Pintool station (Kalypsys, San Diego, CA). One ul of 1 uM (final concentration) of Retinol was added right after the compound addition by using a Flying Reagent Dispenser (FRD) (Aurora Discovery, San Diego, CA). After 6 hr incubation at 37 C and 5% CO2, 5 uL of CellTiter-Glo reagent (Promega Corporation, Madison, WI) was added to each assay plate using an FRD. Luminescence was quantified on a ViewLux plate reader (PerkinElmer, Waltham, MA) after 30 min incubation at room temperature."}
{"smiles": "Cc1ccc2cc3c(ccc4ccccc43)c3c2c1CC3", "Potency": "inactive"}
{"smiles": "Clc1ccc(C(Cl)(Cl)Cl)cc1Cl", "Potency": "inactive"}
{"smiles": "COP(=S)(NC(C)C)Oc1ccc(C)cc1[N+](=O)[O-]", "note": "(stereo not given)", "Potency": "inactive"}
{"smiles": "N#Cc1c[nH]cc1-c1cccc2c1OC(F)(F)O2", "Potency": "inactive"}
{"smiles": "C=CCOC(=O)c1ccccc1N", "Potency": "inactive"}
{"smiles": "ClCBr", "Potency": "inactive"}
{"smiles": "Clc1cc(Cl)c(-c2cc(Cl)c(Cl)cc2Cl)cc1Cl", "Potency": "inactive"}
{"smiles": "Cc1cnc2c(C(=O)O)c(Cl)ccc2c1", "Potency": "inactive"}
{"smiles": "CC1(C)C(C=C(Cl)Cl)C1C(=O)OC(C#N)c1ccc(F)c(Oc2ccccc2)c1", "note": "(stereo not given)", "Potency": "inactive"}
{"smiles": "Brc1cccc(-c2ccccc2)c1", "Potency": "inactive"}
{"smiles": "CC1CCCC1", "Potency": "inactive"}
{"smiles": "O=c1c2ccccc2c(=O)c2c1cc(Cl)c1[nH]c3c([nH]c12)c(Cl)cc1c(=O)c2ccccc2c(=O)c13", "Potency": "inactive"}
{"smiles": "CC#C[C@]1(O)CC[C@H]2[C@@H]3C[C@H](C)C4=CC(=O)CC[C@]4(C)[C@H]3CC[C@@]21C", "Potency": "inactive"}
{"smiles": "CNC(=O)O/N=C(\\C)C(C)S(C)(=O)=O", "note": "(stereo not given)", "Potency": "inactive"}
{"smiles": "O.O.O.O=C([O-])[C@H]([O-])[C@@H]([O-])C(=O)[O-].O=C([O-])[C@H]([O-])[C@@H]([O-])C(=O)[O-].[K+].[K+].[Sb+3].[Sb+3]", "Potency": "inactive"}
{"smiles": "O=C(O)[C@H](O)[C@@H](O)C(=O)O", "Potency": "inactive"}
{"smiles": "O=Cc1ccccc1", "Potency": "inactive"}
{"smiles": "CN(C)C(=S)SSC(=S)N(C)C", "Potency": "67.6 µM (active)"}
{"smiles": "C1=CCC=C1", "Potency": "inactive"}
{"smiles": "CN/C(=N\\[N+](=O)[O-])NCc1cnc(Cl)s1", "Potency": "inactive"}
{"smiles": "CCCCON=O", "Potency": "inactive"}
{"smiles": "CCCCCCCCCCCCCCn1cc[n+](C)c1", "Potency": "54.6 µM (active) and 60.4 µM (active)"}
{"smiles": "COc1ccc2[nH]cc(CCN(C(C)C)C(C)C)c2c1", "Potency": "inactive"}
{"smiles": "Clc1ccc(C2(Cn3cncn3)OCCO2)c(Cl)c1", "Potency": "inactive"}
{"smiles": "N#Cc1c2ccccc2cc2ccccc12", "Potency": "inactive"}
{"smiles": "C#CCC1=C(C)C(OC(=O)C2C(C=C(C)C)C2(C)C)CC1=O", "note": "(stereo not given)", "Potency": "inactive"}
{"smiles": "CC(C)c1c(CN(C)C(C)Cc2ccccc2)n(C)n(-c2ccccc2)c1=O", "note": "(stereo not given)", "Potency": "inactive"}
{"smiles": "COC(=O)C(C)N(C(=O)c1ccco1)c1c(C)cccc1C", "note": "(stereo not given)", "Potency": "inactive"}
{"smiles": "S=C=Nc1ccccc1", "Potency": "inactive"}
{"smiles": "CCOP(=O)(Sc1ccccc1)Sc1ccccc1", "Potency": "inactive"}
{"smiles": "COc1nc(C)nc(NC(=O)NS(=O)(=O)c2ccccc2Cl)n1", "Potency": "inactive"}
{"smiles": "CCC1COC(Cn2cncn2)(c2ccc(Cl)cc2Cl)O1", "note": "(stereo not given)", "Potency": "inactive"}
{"smiles": "Oc1ccc2[nH]cc(CCCCN3CC=C(c4ccccc4)CC3)c2c1", "Potency": "inactive"}
{"smiles": "CC(Cc1ccccc1)N(C)Cc1ccco1", "note": "(stereo not given)", "Potency": "inactive"}
{"smiles": "Cc1ccc([N+](=O)[O-])[c]2c1[O][Hg]2", "Potency": "6.68 µM (active)"}
{"smiles": "CCCCC(CC)COC(=O)OOC(C)(C)C", "note": "(stereo not given)", "Potency": "inactive"}
{"smiles": "COc1ccc2c(c1OC)C(=O)O[C@@H]2[C@H]1c2cc3c(cc2CCN1C)OCO3", "Potency": "inactive"}
{"smiles": "[O]=[Cr][O][Cr]=[O]", "Potency": "inactive"}
{"smiles": "[Cl][Hg][c]1ccccc1", "Potency": "17.2 µM (active)"}
{"smiles": "O=S(=O)(NS(=O)(=O)C(F)(F)F)C(F)(F)F", "Potency": "inactive"}
